{"source": "PubChem BioAssay (EPA / NIEHS)", "note": "The source made the active and inactive calls. The calls were made as follows: active = hit-call score of the fitted dose curve at least 0.9, where 1 is the maximum; inactive = score below 0.9.", "data": [{"assay": "CCTE_Shafer_MEA_acute_cross_correlation_area: CCTE's Neural Acute Assay for Area of Cross Correlation, Shafer Lab (AID 2284024);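 also: curves fitted for loss of cross-correlation area so actives lower synchrony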", "method": "CCTE_Shafer_MEA_acute assay is conducted using Axion Biosystems 48 well microelectrode array (MEA) plates and Maestro recording system. Each well of the MEA plate contains a grid of 16 microelectrodes embedded in the culture surface. Electrically active cells, such as neurons, can be cultured over the electrodes, and electrical activity in these cells can be recorded extracellularly. The spontaneous firing of neurons is captured from each electrode on a microsecond timescale providing both temporally and spatially precise data. […] The CCTE_Shafer_MEA_acute assay uses primary cultures of rat cortical neurons. As these cultures mature over time, neural networks develop functional activity and form cohesive networks in which electrical activity can be highly coordinated. Baseline 40-minute recordings are made on days post-plating 13 or 15, followed by a secondary 40-minute recording after chemical exposure.CCTE_Shafer_MEA_acute_cross_correlation_area is a component of the CCTE_Shafer_MEA_acute assay. It measures the area under the well-wide pooled inter-electrode cross-correlation of action potential firing (not normalized to auto-correlations) within a window centered around 0 for the phase lag during a recording in a microelectrode array (MEA) using Axion Biosystems Maestro 768 channel amplifier with the AxIS adaptive spike detector. The recordings before and after chemical treatment are used to calculate a percent change in the cross correlation area in each well.Data from the assay component CCTE_Shafer_MEA_acute_cross_correlation_area was analyzed into 1 assay endpoint. This assay endpoint, CCTE_Shafer_MEA_acute_cross_correlation_area, was analyzed in the negative analysis fitting direction relative to DMSO as the negative control and baseline of activity. Using a type of functional reporter, gain or loss-of-signal activity can be used to understand electrical activity.\nSpontaneous activity in the cortical cultures was recorded using an Axion Biosystems Maestro 768 channel amplifier and Axion Integrated Studios (AxIS) v1.8 (or later) software. The amplifier recorded from all channels simultaneously (gain = 1200 x; sampling rate = 12.5 kHz/channel): raw signals were filtered with a Butterworth band-pass filter (300-5000 Hz), which filters out slower local field potentials leaving only fast potentials, i.e., \"spikes\", arising from extracellular currents associated with action potentials (Pine 2006; Wheeler and Nam 2011). On-line spike detection of filtered signals was conducted with the AxIS adaptive spike detector, using a threshold of 8x the root mean squared (rms) noise on each channel. Any electrodes with rms noise levels greater than 5 uV were grounded (e.g., no data were recorded). Once grounded, an electrode was grounded for the duration of the experiment. All recordings were conducted at 37 C. Wells were deemed usable if on the day of the exposure >/= 10 electrodes were active (defined as >/= 5 spikes/min). On DIV 13 or 15, a minimum of three wells from one cortical culture preparation were treated with each compound (0.03-40 uM). Prior to recording baseline activity, each mwMEA plate was placed in the Maestro at 37 C and allowed to sit for 20 min while firing rates stabilized. Baseline activity (40 min) was recorded before the addition of each compound. An additional 40 min of spontaneous activity was recorded in the presence of each compound. Changes in network parameters relative to baseline were assessed following compound treatment.", "values": [{"smiles": "Oc1ccc(Cc2ccc(O)cc2)cc1", "AC50": "0.00164 µM (active)"}, {"smiles": "Cc1ccccc1OP(=O)(Oc1ccccc1C)Oc1ccccc1C", "outcome": "inactive"}, {"smiles": "CN(C)C(=S)S", "outcome": "inactive"}, {"smiles": "Clc1cccc(Cl)c1Cl", "outcome": "inactive"}, {"smiles": "N#Cc1cccnc1", "outcome": "inactive"}, {"smiles": "O=C(Cc1ccccc1)OCCc1ccccc1", "outcome": "inactive"}, {"smiles": "Oc1cc(Cl)c(Cl)cc1Cl", "outcome": "inactive"}, {"smiles": "CC(C)(C)c1ccccc1O", "outcome": "inactive"}, {"smiles": "CS(=O)(=O)c1ccc(C(=O)C2C(=O)CCCC2=O)c(Cl)c1COCC(F)(F)F", "outcome": "inactive"}, {"smiles": "CCCCOC(=O)COC(=O)c1ccccc1C(=O)OCCCC", "AC50": "0.0115 µM (active)"}, {"smiles": "OCCCCO", "outcome": "inactive"}, {"smiles": "CC(C)[C@@H](Nc1ccc(C(F)(F)F)cc1Cl)C(=O)OC(C#N)c1cccc(Oc2ccccc2)c1", "note": "(stereo not given in full)", "AC50": "0.534 µM (active)"}, {"smiles": "CC1(C)[C@H](C(=O)O[C@H](C#N)c2cccc(Oc3ccccc3)c2)[C@@H]1/C=C(\\Cl)C(F)(F)F", "AC50": "0.0359 µM (active)"}, {"smiles": "CCCCCCCCCCCCc1cccc(S(=O)(=O)O)c1", "outcome": "inactive"}, {"smiles": "Cc1cc(C(F)(C(F)(F)F)C(F)(F)F)ccc1NC(=O)c1cccc(I)c1C(=O)NC(C)(C)CS(C)(=O)=O", "outcome": "inactive"}]}]}
